# Measured values published in PubChem BioAssay (Tox21).
# Where “and” joins values, the source holds several entries; their conditions need not be identical. Equal values may be shown once. Inconclusive results are not listed. Where a call stands in place of a potency, no number is given. Some structures have more than one record in an assay (separate samples or runs), and their calls can disagree. Calls of active or inactive are those of the source. Unless noted, calls follow the shape of the dose curve; as a rule, active = well fitted curve in the direction sought with a large enough effect in the repeat runs; inconclusive = weak or mixed curves; inactive = no such curve, though single readings can be large; an effect the other way counts as inactive or inconclusive.
# Columns and labels:
# [1] = qHTS assay for identifying genotoxic compounds that show differential cytotoxicity against isogenic chicken DT40 cell lines with known DNA damage response pathways - wild type cell line (AID 743012); also: nearly all actives have a fitted effect of over 60% in size; also: potency is read from the fitted curve at half-maximal effect
# Method in brief: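 Parental DNA repair-proficient DT40 cells, 300 per well, were pre-incubated ~0.5 h at 37 C/5% CO2, pin-dosed with compounds in DMSO, then incubated 40 h. Viability was read as CellTiter-Glo luminescence after 30 min at room temperature.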
# [2] = qHTS assay for identifying genotoxic compounds that show differential cytotoxicity against isogenic chicken DT40 cell lines with known DNA damage response pathways - Rad54/Ku70 mutant cell line (AID 743015); also: nearly all actives have a fitted effect of over 60% in size; also: potency is read from the fitted curve at half-maximal effect
# [3] = qHTS assay to identify small molecule antagonists of the androgen receptor (AR) signaling pathway - cell viability counter screen (AID 743033; also: nearly all actives have a fitted effect of over 45% in size; also: potency is read from the fitted curve at half-maximal effect)
# [4] = target: Androgen receptor (Homo sapiens) (UniProt P10275); experiment: qHTS assay to identify small molecule antagonists of the androgen receptor (AR) signaling pathway (AID 743035; active = well fitted inhibition curve with a large enough effect in the signal ratio in the repeat runs, not every such curve was filed as active; the % refers to the signal ratio)
# Chain of Androgen receptor (Homo sapiens) (P10275 whole entry, looked up): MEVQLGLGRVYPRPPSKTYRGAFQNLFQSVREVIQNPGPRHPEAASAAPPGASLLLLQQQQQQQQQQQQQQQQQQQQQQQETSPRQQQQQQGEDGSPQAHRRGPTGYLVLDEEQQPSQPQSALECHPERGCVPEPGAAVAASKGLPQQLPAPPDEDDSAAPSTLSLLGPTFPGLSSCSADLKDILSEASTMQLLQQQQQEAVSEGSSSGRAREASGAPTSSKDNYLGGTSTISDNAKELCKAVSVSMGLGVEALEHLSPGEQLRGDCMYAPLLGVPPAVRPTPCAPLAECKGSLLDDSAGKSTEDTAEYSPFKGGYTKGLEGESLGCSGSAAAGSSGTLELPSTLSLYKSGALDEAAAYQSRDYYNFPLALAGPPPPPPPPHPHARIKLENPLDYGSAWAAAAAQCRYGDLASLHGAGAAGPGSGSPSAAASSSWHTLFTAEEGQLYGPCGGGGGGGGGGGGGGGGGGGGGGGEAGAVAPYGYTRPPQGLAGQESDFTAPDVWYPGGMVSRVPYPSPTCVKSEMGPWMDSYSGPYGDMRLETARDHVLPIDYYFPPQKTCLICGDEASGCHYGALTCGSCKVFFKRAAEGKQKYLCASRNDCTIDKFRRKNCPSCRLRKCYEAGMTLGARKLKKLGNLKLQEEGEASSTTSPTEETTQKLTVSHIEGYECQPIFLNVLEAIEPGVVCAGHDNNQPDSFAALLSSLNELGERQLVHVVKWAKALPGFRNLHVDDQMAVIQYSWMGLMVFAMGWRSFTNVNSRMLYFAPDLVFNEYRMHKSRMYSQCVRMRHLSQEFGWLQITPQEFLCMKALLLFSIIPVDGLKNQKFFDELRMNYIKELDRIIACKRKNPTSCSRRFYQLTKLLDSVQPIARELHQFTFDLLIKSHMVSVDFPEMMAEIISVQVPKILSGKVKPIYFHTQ
# Method in brief: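 HEK293 cells stably carrying a UAS-driven beta-lactamase reporter (AR-UAS-bla GripTite) were plated for 4 h at 37C, then given compound and the agonist R1881 and incubated 16 h. Reporter activity was read by LiveBLAzer B/G FRET fluorescence after 2 h at room temperature.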
# [5] = target: Androgen receptor (Homo sapiens) (UniProt P10275); experiment: qHTS assay to identify small molecule agonists of the androgen receptor (AR) signaling pathway (AID 743036; active = well fitted activation curve with a large enough effect in the signal ratio in the repeat runs, with a control signal flat, not every such curve was filed as active; the % refers to the signal ratio; also: potency is read from the fitted curve at half-maximal effect)
# Method in brief: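 Fluorescence from a beta-lactamase FRET substrate served as read-out in AR-UAS-bla GripTite HEK293 cells. Cells were treated with DMSO-dissolved compounds for 16 h at 37C, then with LiveBLAzer B/G substrate for 2 h at room temperature.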
# [6] = target: Androgen receptor (Homo sapiens) (UniProt P10275); experiment: qHTS assay to identify small molecule agonists of the androgen receptor (AR) signaling pathway using the MDA cell line (AID 743040; also: nearly all actives have a fitted effect of over 20% in size)
# Method in brief: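 MDA-kb2 breast carcinoma cells carrying MMTV-luciferase (responsive to AR and GR), plated 5 h then treated 16 h with compounds at 37C, 0% CO2. Read-out was ONE-Glo luminescence after 30 min at room temperature.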
# [7] = qHTS assay to identify small molecule antagonists of the androgen receptor (AR) signaling pathway using the MDA cell line - cell viability counter screen (AID 743041; also: nearly all actives have a fitted effect of over 45% in size; also: potency is read from the fitted curve at half-maximal effect)
# Method in brief: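 MDA-kb2 AR-luc cells (MMTV-luciferase, AR/GR responsive) treated with compounds plus R1881 agonist for 16 h at 37C. CellTiter-Fluor added at 15.5 h; fluorescence read after 30 min in the same wells.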
# [8] = target: Androgen receptor (Homo sapiens) (UniProt P10275); experiment: qHTS assay to identify small molecule antagonists of the androgen receptor (AR) signaling pathway using the MDA cell line (AID 743042; also: nearly all actives have a fitted effect of over 55% in size; also: potency is read from the fitted curve at half-maximal effect)
# Method in brief: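 MDA-kb2 breast carcinoma cells carrying MMTV-luciferase (AR/GR responsive) were co-treated with compounds and the agonist R1881 for 16 h at 37C. Inhibition read as ONE-Glo luminescence; CellTiter-Fluor fluorescence measured in parallel for cytotoxicity.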
# [9] = qHTS assay for identifying genotoxic compounds that show differential cytotoxicity against isogenic chicken DT40 cell lines with known DNA damage response pathways - Rev3 mutant cell line (AID 743014); also: nearly all actives have a fitted effect of over 55% in size; also: potency is read from the fitted curve at half-maximal effect
compound,measurement,setting,value
Nc1ccc(C(=O)O)c(O)c1,Potency,[1],inactive
same,Potency,[2],inactive
same,Potency,[3],inactive
same,Potency,[4],inactive
same,Potency,[5],inactive
same,outcome,[6],inactive
same,Potency,[7],inactive
same,Potency,[8],inactive
CC(C)=CCC1=C(O)c2ccccc2C(=O)C1=O,Potency,[9],48.3 µM (active)
same,Potency,[2],60.8 µM (active)
same,outcome,[6],inactive
same,Potency,[8],inactive
CCCCC/C=C\C/C=C\CCCCCCCC(=O)O,Potency,[9],inactive
same,Potency,[2],inactive and 54.5 µM (active)
same,Potency,[3],inactive
same,Potency,[7],inactive
Cc1c(C)c([N+](=O)[O-])c(C(C)(C)C)c([N+](=O)[O-])c1C,Potency,[1],inactive
same,Potency,[2],inactive
same,Potency,[3],inactive
same,Potency,[7],inactive
Cc1cccc2cccnc12,Potency,[1],inactive
same,Potency,[2],inactive
same,Potency,[3],inactive
same,Potency,[7],inactive
Cc1c(F)c(N2CCNC(C)C2)cc2c1c(=O)c(C(=O)O)cn2C1CC1 (stereo not given),Potency,[1],inactive
same,Potency,[2],inactive
same,Potency,[7],inactive
CCCCCCCCCCC[C@@H](C[C@@H]1OC(=O)[C@H]1CCCCCC)OC(=O)[C@H](CC(C)C)NC=O,Potency,[1],1.06 µM (active)
same,Potency,[3],inactive
same,Potency,[7],inactive
O=C(Nc1ccc2c(O)c(N=Nc3ccc(N=Nc4ccc(S(=O)(=O)O)cc4)cc3)c(S(=O)(=O)O)cc2c1)c1ccccc1,Potency,[3],inactive
same,Potency,[7],24.3 µM (active)
O=S(=O)(O)c1ccc(Nc2nc(Nc3ccc(/C=C/c4ccc(Nc5nc(Nc6ccc(S(=O)(=O)O)cc6)nc(N(CCO)CCO)n5)cc4S(=O)(=O)O)c(S(=O)(=O)O)c3)nc(N(CCO)CCO)n2)cc1,Potency,[9],inactive
same,Potency,[2],inactive
same,Potency,[3],inactive
same,Potency,[5],33.1 µM (active)
same,outcome,[6],inactive
same,Potency,[8],inactive
CNc1ccc([N+](=O)[O-])cc1,Potency,[9],68.7 µM (active)
same,Potency,[2],68.7 µM (active)
same,Potency,[3],inactive
same,Potency,[4],inactive
same,Potency,[8],inactive
Cc1cc(C(C#N)c2ccc(Cl)cc2)c(Cl)cc1NC(=O)c1cc(I)cc(I)c1O (stereo not given),Potency,[1],26.6 µM (active)
same,Potency,[2],26.6 µM (active)
same,Potency,[3],inactive
Cc1cc(=O)oc2cc(O)cc(O)c12,Potency,[1],inactive
same,Potency,[9],inactive
same,Potency,[3],inactive
same,outcome,[6],inactive
same,Potency,[8],inactive
Cc1c2ccccc2c(C)c2c1ccc1ccccc12,Potency,[9],15.2 µM (active) and 2.73 µM (active)
same,Potency,[2],21.5 µM (active) and 4.33 µM (active)
same,Potency,[3],48.5 µM (active) and 24.5 µM (active)
same,outcome,[6],inactive
same,Potency,[7],61.1 µM (active)
same,Potency,[8],inactive and 30.6 µM (active)
COCCOc1cc2cc(C(=O)NC3CCN(C(C)C)CC3)n(CC(=O)Nc3ccc(Cl)cn3)c2cn1,Potency,[9],inactive
same,Potency,[3],inactive
same,Potency,[7],inactive
